Results taken from PubChem BioAssay AID624305 (National Center for Advancing Translational Sciences (NCATS), 2012).
Records with an inconclusive call do not appear. Where a call stands in place of a potency, no number is given. The source made the active and inactive calls. Calls come from the whole dose curve; as a rule, active = well fitted activation curve with a large enough effect; inconclusive = small, poorly fitted or top-dose-only effect; inactive = no such curve, though single readings can be large or run the other way.

Experiment: qHTS assay for re-activators of p53 using a Luc reporter: Hit Validation; note: nearly all actives have a fitted effect of over 75% in size
Conditions: p53-responsive luciferase reporter cells, luminescence, H1299 line expressing heat-sensitive Ala138Val p53; series mostly up to 46.1 µM
How it was run: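 Hit confirmation with a 1:5 dilution series, at 37 deg C for 24 hrs, in H1299 cells co-expressing temperature-sensitive p53-A138V and p53-responsive luciferase. Nocodazole served as control; luminescence read after 10 min with detection reagent.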
Potency is the fitted concentration of half-maximal effect.

Row | Structure (SMILES) | Potency
1 | Cc1cc(C)nc(SCc2csc(-c3ccccc3)n2)n1 | 13 µM (active)
2 | COc1ccc(-c2nnc(-c3ccc(Br)o3)o2)cc1OC | inactive
3 | COc1ccc(CCC(=O)Nc2ccc(-c3noc(-c4ccc(OC)c(OC)c4)n3)cc2)cc1 | inactive
